Results published in PubChem BioAssay (EPA / NIEHS).
Where “and” joins values, the source holds several entries; their conditions need not be identical. Equal entries are not always repeated. The source holds several records for some structures; these can differ, active in one and inactive in another. Calls of active or inactive are those of the source. Rule for the calls: active = hit-call score of the fitted dose curve at least 0.9, where 1 is the maximum; inactive = score below 0.9.

What was measured:
[1] = ATG_M_32_CIS: Attagene CIS-FACTORIAL HepG2 Assay for M32 Transcription Factor (Internal Marker) (AID 2282949); details: HepG2 Attagene cis-factorial M32 reporter, mRNA; actives raise or lower the signal;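 note: background control marker of the multiplexed CIS panel rather than a real target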
Summary of the method: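 Using DMSO as baseline, bidirectional curve fits were applied to reporter mRNA signals. These came from transiently transfected HepG2 cells exposed for 24 h, with RNA analysed by RT-PCR, FAM primer extension, HpaI digestion and CE.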

[2] = ATG_M_06_CIS: Attagene CIS-FACTORIAL HepG2 Assay for M06 Transcription Factor (Internal Marker) (AID 2282950); details: HepG2 Attagene CIS-FACTORIAL M06 internal marker reporter; actives raise or lower the signal
Summary of the method: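 HepG2 cells transiently transfected with cis-regulated multiple reporter transcription units were exposed to chemical for 24 h; reporter mRNA was quantified by RT-PCR, 6-FAM primer labelling, HpaI digestion and capillary electrophoresis, fitted bidirectionally against DMSO.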

[3] = target: Hypoxia-inducible factor 1-alpha (Homo sapiens) (UniProt Q16665); experiment: ATG_HIF1a_CIS: Attagene CIS-FACTORIAL HepG2 Assay for human Hypoxia Inducible Factor 1 (HIF1A) (AID 2282951); details: HepG2 Attagene cis-factorial HIF1a reporter transcription; actives raise or lower the signal
Sequence of Hypoxia-inducible factor 1-alpha (Homo sapiens) (Q16665 whole entry, looked up): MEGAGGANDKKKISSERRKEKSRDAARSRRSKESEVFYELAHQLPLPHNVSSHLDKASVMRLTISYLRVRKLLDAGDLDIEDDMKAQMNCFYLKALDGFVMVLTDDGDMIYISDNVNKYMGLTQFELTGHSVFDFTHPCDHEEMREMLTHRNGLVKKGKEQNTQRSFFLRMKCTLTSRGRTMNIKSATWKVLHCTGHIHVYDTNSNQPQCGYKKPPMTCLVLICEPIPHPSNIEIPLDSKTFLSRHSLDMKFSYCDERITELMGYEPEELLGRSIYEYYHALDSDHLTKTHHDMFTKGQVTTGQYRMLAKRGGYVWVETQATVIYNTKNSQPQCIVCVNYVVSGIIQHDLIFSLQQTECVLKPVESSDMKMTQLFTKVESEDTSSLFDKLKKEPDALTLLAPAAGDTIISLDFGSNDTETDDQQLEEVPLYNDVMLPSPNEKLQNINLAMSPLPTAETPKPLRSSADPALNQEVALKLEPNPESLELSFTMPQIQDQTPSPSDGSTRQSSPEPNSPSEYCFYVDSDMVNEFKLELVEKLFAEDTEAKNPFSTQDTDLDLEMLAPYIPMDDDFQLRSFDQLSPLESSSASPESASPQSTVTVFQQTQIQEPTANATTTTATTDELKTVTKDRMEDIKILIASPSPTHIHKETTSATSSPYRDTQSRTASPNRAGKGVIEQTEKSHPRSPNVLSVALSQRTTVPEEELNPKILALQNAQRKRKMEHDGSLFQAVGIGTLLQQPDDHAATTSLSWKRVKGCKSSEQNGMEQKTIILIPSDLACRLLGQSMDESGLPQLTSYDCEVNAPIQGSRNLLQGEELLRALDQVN
Summary of the method: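 Endogenous-TF cis reporter readout, human HepG2 cells, 24 h incubation; mRNA detected via RT-PCR and capillary electrophoresis fluorescence; DMSO-normalised bidirectional fitting.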

[4] = target: Hepatocyte nuclear factor 6 (Homo sapiens) (UniProt Q9UBC0); experiment: ATG_HNF6_CIS: Attagene CIS-FACTORIAL HepG2 Assay for human Hepatocyte Nuclear Factor 6 (HNF6) (AID 2282952); details: HepG2 Attagene cis-factorial HNF6 reporter transcription; actives raise or lower the signal
Sequence of Hepatocyte nuclear factor 6 (Homo sapiens) (Q9UBC0 whole entry, looked up, the tested form may be a part): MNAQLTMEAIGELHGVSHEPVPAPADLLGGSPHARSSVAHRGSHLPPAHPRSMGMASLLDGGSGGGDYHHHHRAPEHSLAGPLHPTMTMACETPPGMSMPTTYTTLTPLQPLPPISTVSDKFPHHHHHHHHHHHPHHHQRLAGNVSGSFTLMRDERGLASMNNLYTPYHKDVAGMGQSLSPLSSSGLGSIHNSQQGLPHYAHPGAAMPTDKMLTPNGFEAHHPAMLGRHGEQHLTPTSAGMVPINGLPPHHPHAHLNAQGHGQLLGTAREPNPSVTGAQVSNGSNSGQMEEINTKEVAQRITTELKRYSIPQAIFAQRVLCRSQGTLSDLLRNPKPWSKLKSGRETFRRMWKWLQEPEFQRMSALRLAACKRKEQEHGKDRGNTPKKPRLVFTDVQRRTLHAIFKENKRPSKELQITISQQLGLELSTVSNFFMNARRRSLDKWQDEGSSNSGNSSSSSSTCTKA
Summary of the method: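 Readout: fluorescent reporter-transcript fragments resolved by capillary electrophoresis after RT-PCR, reflecting endogenous factor activity in transfected HepG2. Exposure 24 h. Gain or loss of signal fitted bidirectionally against DMSO.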

[5] = target: Heat shock factor protein 1 (Homo sapiens) (UniProt Q00613); experiment: ATG_HSE_CIS: Attagene CIS-FACTORIAL HepG2 Assay for human Heat Shock Transcription Factor 1 (HSE) (AID 2282953); details: HepG2 HSE cis-reporter, Attagene RNA transcription; actives raise or lower the signal
Sequence of Heat shock factor protein 1 (Homo sapiens) (Q00613 whole entry, looked up): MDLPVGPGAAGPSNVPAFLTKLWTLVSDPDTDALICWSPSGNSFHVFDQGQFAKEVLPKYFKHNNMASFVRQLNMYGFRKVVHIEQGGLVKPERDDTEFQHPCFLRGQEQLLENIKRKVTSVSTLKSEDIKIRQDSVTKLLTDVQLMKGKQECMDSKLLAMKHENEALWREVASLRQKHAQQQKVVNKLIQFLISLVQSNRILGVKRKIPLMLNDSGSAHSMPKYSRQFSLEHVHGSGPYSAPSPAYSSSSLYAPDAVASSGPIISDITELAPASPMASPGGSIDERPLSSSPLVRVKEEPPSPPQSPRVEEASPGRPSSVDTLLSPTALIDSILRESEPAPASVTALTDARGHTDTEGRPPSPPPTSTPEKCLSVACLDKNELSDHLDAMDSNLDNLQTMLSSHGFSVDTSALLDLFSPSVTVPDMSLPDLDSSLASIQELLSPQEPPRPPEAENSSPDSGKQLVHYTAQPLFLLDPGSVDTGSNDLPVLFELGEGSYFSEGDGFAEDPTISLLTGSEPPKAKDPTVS
Summary of the method: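 HepG2 cells transiently transfected with multiple reporter transcription units under cis-regulatory promoter control, measuring endogenous transcription factor activity. After 24 h chemical exposure, reporter mRNA quantified by RT-PCR, fluorescent labelling, HpaI digestion and capillary electrophoresis; bidirectional fit versus DMSO.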

[6] = ATG_MRE_CIS: Attagene CIS-FACTORIAL HepG2 Assay for human Metal Responsive Element (MRE) (AID 2282954); details: HepG2 MRE cis-reporter transcription, Attagene multiplex; actives raise or lower the signal
Summary of the method: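 RT-PCR/capillary electrophoresis readout of reporter mRNA, 24 h post-dosing, in HepG2 cells transfected with multiplexed cis-regulated reporter constructs. Gain or loss of signal fitted bidirectionally against DMSO baseline.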

[7] = ATG_PBREM_CIS: Attagene CIS-FACTORIAL HepG2 Assay for human Phenobarbital-responsive Enhancer Module (PBREM) (AID 2282955); details: HepG2 PBREM cis-reporter, Attagene multiplexed transcription; actives raise or lower the signal
Summary of the method: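 Readout: reporter mRNA, fluorescent RT-PCR fragments separated by capillary electrophoresis. System: HepG2 transiently transfected with cis-regulated reporter units. Exposure: 24 h. Analysis: bidirectional, DMSO baseline.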

[8] = target: Paired box protein Pax-6 (Homo sapiens) (UniProt P26367); experiment: ATG_Pax6_CIS: Attagene CIS-FACTORIAL HepG2 Assay for human Paired Box 6 (PAX6) (AID 2282956); details: HepG2 CIS-FACTORIAL PAX6 reporter transcription, RNA readout; actives raise or lower the signal
Sequence of Paired box protein Pax-6 (Homo sapiens) (P26367 whole entry, looked up): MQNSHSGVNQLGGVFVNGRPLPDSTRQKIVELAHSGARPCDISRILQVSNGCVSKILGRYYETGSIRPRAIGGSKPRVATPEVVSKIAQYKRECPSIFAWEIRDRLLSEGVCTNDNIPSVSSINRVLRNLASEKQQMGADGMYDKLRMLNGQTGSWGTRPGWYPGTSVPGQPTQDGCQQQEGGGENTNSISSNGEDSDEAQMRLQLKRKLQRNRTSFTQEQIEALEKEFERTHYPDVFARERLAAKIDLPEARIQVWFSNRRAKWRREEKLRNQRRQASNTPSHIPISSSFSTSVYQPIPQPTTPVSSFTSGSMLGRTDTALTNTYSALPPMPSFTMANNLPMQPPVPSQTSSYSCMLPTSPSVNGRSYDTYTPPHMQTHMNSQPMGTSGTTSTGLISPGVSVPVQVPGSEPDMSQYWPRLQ
Summary of the method: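 DMSO-referenced bidirectional fits of reporter mRNA fluorescence; HepG2 with transient cis-promoter MRTUs, 24 h post-dose, RT-PCR plus capillary electrophoresis detection.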

[9] = ATG_PPRE_CIS: Attagene CIS-FACTORIAL HepG2 Assay for human Peroxisome Proliferator-activated Response Element (PPRE) (AID 2282958); details: HepG2 PPRE cis-element reporter, Attagene transcription factor profiling; actives raise or lower the signal
Summary of the method: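 After human HepG2 hepatoma cells were transiently transfected with cis-promoter reporter constructs, they were exposed to test chemicals for 24 hours. Reporter RNA was then reverse-transcribed, PCR-amplified, FAM-labeled, HpaI-digested and quantified by capillary electrophoresis.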

[10] = ATG_PXRE_CIS: Attagene CIS-FACTORIAL HepG2 Assay for human Pregnane X Receptor Element (PXRE) (AID 2282957); details: HepG2 Attagene CIS-FACTORIAL PXRE reporter, mRNA; actives raise or lower the signal
Summary of the method: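 Read-out: fluorescence of reporter-specific RT-PCR products resolved by capillary electrophoresis, fitted bidirectionally relative to DMSO. Human HepG2 liver cells carried transfected cis-promoter reporter units and were exposed to chemicals for 24 h.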

Structure (SMILES)	outcome [1]	outcome [2]	outcome [3]	outcome [4]	outcome [5]	outcome [6]	outcome [7]	outcome [8]	outcome [9]	outcome [10]	AC50 [5]	AC50 [3]	AC50 [4]	AC50 [6]	AC50 [7]	AC50 [8]	AC50 [10]	AC50 [9]
CN(CCO)S(=O)(=O)C(F)(F)C(F)(F)C(F)(F)C(F)(F)C(F)(F)C(F)(F)C(F)(F)C(F)(F)F	inactive	inactive	inactive	inactive	inactive	inactive	inactive	inactive	inactive	–	–	–	–	–	–	–	–	–
Nc1ccc(O)c(C(=O)O)c1	inactive	inactive	inactive	inactive	inactive	inactive	inactive	inactive	inactive	inactive	–	–	–	–	–	–	–	–
NNc1nc(-c2ccc([N+](=O)[O-])cc2)cs1	inactive	inactive	inactive	inactive	–	inactive	inactive	inactive	inactive	–	51.3 µM (active)	–	–	–	–	–	–	–
CCCCCCCCCCCCCCC	inactive	inactive	inactive	inactive	inactive	–	inactive	inactive	–	inactive	–	–	–	–	–	–	–	–
OCC1CCC(CO)CC1 (stereo unspecified)	inactive	inactive	inactive	inactive	inactive	inactive	inactive	inactive	inactive	–	–	–	–	–	–	–	–	–
O=S(=O)(O)C(F)(F)C(F)(F)C(F)(F)C(F)(F)C(F)(F)C(F)(F)C(F)(F)C(F)(F)C(F)(F)C(F)(F)F	inactive	inactive	inactive	inactive	inactive	inactive	inactive	inactive	inactive	–	–	–	–	–	–	–	–	–
FC(F)(F)C1(F)C(F)(F)C(F)(F)C(F)(F)C1(F)F	inactive	inactive	inactive	inactive	inactive	inactive	inactive	inactive	inactive	inactive	–	–	–	–	–	–	–	–
COC1=CC(=O)C[C@@H](C)[C@]12Oc1c(Cl)c(OC)cc(OC)c1C2=O	inactive	inactive	–	inactive	inactive	inactive	inactive	inactive	inactive	–	–	26.6 µM (active)	–	–	–	–	–	–
O=C(O)CN(CCCN(CC(=O)O)CC(=O)O)CC(=O)O	inactive	inactive	inactive	inactive	inactive	inactive	inactive	inactive	inactive	–	–	–	–	–	–	–	–	–
COc1ccccc1NC(=O)c1cc2ccccc2cc1O	inactive	inactive	–	–	–	–	–	–	inactive	–	57.3 µM (active)	22.7 µM (active)	137 µM (active)	23.3 µM (active)	6.07 µM (active)	54.8 µM (active)	1.63 µM (active)	–
O=P(O)(O)CCC(F)(F)C(F)(F)C(F)(F)C(F)(F)C(F)(F)C(F)(F)C(F)(F)C(F)(F)F	inactive	inactive	inactive	inactive	inactive	inactive	inactive	inactive	inactive	–	–	–	–	–	–	–	–	–
CNNCc1ccc(C(=O)NC(C)C)cc1	inactive	inactive	inactive	inactive	inactive	–	inactive	inactive	inactive	inactive	–	–	–	–	–	–	25.7 µM (active)	–
NCCN	inactive	inactive	inactive	inactive	inactive	inactive	–	inactive	inactive	inactive	–	–	–	–	–	–	164 µM (active)	–
CCCCCCCCCCCCCCCCCC[N+](C)(C)Cc1ccccc1	inactive	inactive	inactive	–	inactive	–	inactive	inactive	–	–	–	–	10.1 µM (active)	7.27 µM (active)	–	–	–	79.8 µM (active)
CCC1CO1 (stereo unspecified)	inactive	inactive	inactive	inactive	inactive	inactive	–	inactive	inactive	inactive	–	–	–	–	–	–	–	–
CCCCCc1ccc(O)cc1	inactive	inactive	inactive	inactive	–	inactive	inactive	inactive	inactive	–	33.4 µM (active)	–	–	–	–	–	–	–

Structure (SMILES)	outcome [1]	outcome [2]	outcome [3]	outcome [4]	outcome [5]	outcome [6]	outcome [7]	outcome [8]	outcome [9]	outcome [10]	AC50 [5]	AC50 [3]	AC50 [4]	AC50 [6]	AC50 [7]	AC50 [8]	AC50 [10]	AC50 [9]
CCC(=O)O	inactive	inactive	inactive	inactive	inactive	inactive	–	inactive	inactive	inactive	–	–	–	–	–	–	–	–
O=P(O)(O)CCC(F)(F)C(F)(F)C(F)(F)C(F)(F)C(F)(F)C(F)(F)F	inactive	inactive	inactive	inactive	inactive	inactive	inactive	inactive	inactive	inactive	–	–	–	–	–	–	–	–
C[C@]12CC[C@@H]3c4ccc(O)cc4CC[C@H]3[C@@H]1C[C@@H](O)[C@@H]2O	inactive	inactive	inactive	inactive	inactive	inactive	–	inactive	inactive	–	–	–	–	–	–	–	–	–
CCCCN(C)C	inactive	inactive	inactive	inactive	inactive	inactive	inactive	inactive	inactive	–	–	–	–	–	–	–	26.9 µM (active)	–
COc1cc(OC)nc(NC(=O)NS(=O)(=O)Nc2ccccc2C(=O)N(C)C)n1	inactive	inactive	inactive	inactive	inactive	inactive	inactive	inactive	inactive	–	–	–	–	–	–	–	–	–
CCCCC(CC)C(=O)OCCOCCOCCOCCOC(=O)C(CC)CCCC (stereo unspecified)	inactive	inactive	inactive	inactive	inactive	inactive	–	inactive	inactive	–	–	–	–	–	27.6 µM (active)	–	27.5 µM (active)	–
NCc1cccc(CN)c1	inactive	inactive	–	inactive	inactive	inactive	inactive	inactive	inactive	–	–	24.4 µM (active)	–	–	–	–	–	–
CCO[Si](CCC1CCC2OC2C1)(OCC)OCC (stereo unspecified)	inactive	inactive	inactive	inactive	inactive	–	inactive	inactive	inactive	inactive	–	–	–	–	–	–	–	–
CCCCCCOC(=O)c1ccc(O)cc1	inactive	inactive	inactive	–	–	–	–	–	–	–	60.8 µM (active)	–	52.7 µM (active)	–	29.8 µM (active)	53.7 µM (active)	13 µM (active)	22.9 µM (active)
CC1CCC(C(=O)O)CC1 (stereo unspecified)	inactive	inactive	inactive	inactive	inactive	–	inactive	inactive	inactive	inactive	–	–	–	–	–	–	–	–
c1cnc2c(c1)ccc1cccnc12	inactive	inactive	–	inactive	inactive	inactive	inactive	inactive	–	inactive	144 µM (active)	–	–	–	100 µM (active)	–	–	–
OCC(F)(F)C(F)(F)C(F)(F)C(F)(F)C(F)(F)C(F)(F)C(F)(F)C(F)(F)C(F)(F)C(F)(F)C(F)(F)F	inactive	inactive	inactive	inactive	inactive	–	inactive	inactive	inactive	inactive	–	–	–	–	–	–	–	–
CC(C)c1c(C(=O)Nc2ccccc2)c(-c2ccccc2)c(-c2ccc(F)cc2)n1CC[C@@H](O)C[C@@H](O)CC(=O)O	inactive	inactive	–	–	inactive	–	inactive	inactive	inactive	–	–	57.9 µM (active) and 22.5 µM (active)	–	61.4 µM (active) and 34.3 µM (active)	25.3 µM (active)	94.5 µM (active)	5.31 µM (active) and 12.2 µM (active)	–
O=C(c1ccccc1)c1ccccc1	inactive	inactive	inactive	–	inactive	–	–	inactive	–	inactive	–	–	–	–	–	–	51.4 µM (active)	–
CCCCCCCCCCCCCCCC(=O)OC	inactive	inactive	inactive	inactive	inactive	–	inactive	inactive	inactive	inactive	–	–	–	–	–	–	–	–
